Sampled rows, rich in hits. Any-hit rate of the full collection: about 5.5%.
Giardia killer: kills Giardia lamblia; Giardia lamblia trophozoite viability; 0.15% of 340,000 active; activity change, % at 7.66 µM, hits read low; in the data active means activity change below about -80%; inconclusive means between about -30% and that limit;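 further: parasites exposed to compound for two days anaerobically before the ATP read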
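Compounds were tested on trophozoites seeded at 100 cells/well and held 48 hrs at 37 deg C anaerobically. An ATP-based luminescent kit measured the remaining live cells.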
FBPA coupling cs: coupling enzyme interference in Giardia aldolase counter-screen | coupling enzyme system counterscreen, AmpLite Red fluorescence | activity change, negative = inhibition, % at 58.2 µM, hits read low | 0.67% of 290,000 active | AID 2472; in the data active means activity change below about -30%
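Counterscreen lacking aldolase: glyceraldehyde-3-phosphate coupling-enzyme reagent preincubated 10 min at RT with compound (at 57.5 uM final), then substrate/coupling system with AmpLite Red added; fluorescence read at 525/598 nm after 20 min RT.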
Sfp inh: blocks B. subtilis Sfp PPTase activity; Q9F4F7; Biochemical Sfp PPTase activity, qHTS; Potency, µM, for the others: largest response in the series, negative = inhibition, hits mostly inhibitors; 3.5% of 310,000 active;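 further: the enzyme is Sfp with the accession as filed and its product quenches rhodamine fluorescence; potency means the concentration at half of the fitted maximal effect; 0% = enzyme reaction without inhibitor and -100% = no enzyme wells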
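Fluorescence-quenching assay with 15 nM Sfp, 5 uM rhodamine-CoA and 12.5 uM BHQ-2-labelled ybbR peptide in pH 7.6 Hepes/MgCl2 buffer. Enzyme was pre-incubated with compound for 15 min at room temperature. Rate was taken from the 30-min fluorescence change (525/598 nm).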
ELG1 DNA repair: inhibitors of ELG1-dependent DNA repair in HEK293T cells; HEK293T ELG1-luciferase reporter, luminescence, 16 h; DNA damage induced by 5-fluorouridine; Potency, µM (highest dose often 46.1 µM), for inactives: at the highest dose activity change, negative = inhibition, hits mostly inhibitors; 2.3% of 330,000 active; further: potency means the concentration at half of the fitted maximal effect; nearly all actives have a fitted effect of over 55% in size
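In this reporter screen, reduction of luminescence relative to DMSO vehicle indicated activity. Compounds and 5-fluorouridine were added together to 2,000 cells per well, incubated for 16 hr at 37 °C, then developed with ONE-Glo.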
* hit, by the source's call; ? = inconclusive; . = no result shown. Unless noted, the call rests on the fitted dose curve; in most records, active means well fitted curve in the direction sought with a large enough effect; inconclusive means small, poorly fitted or top-dose-only effect, or another doubt; inactive means no such curve, though single readings can be large; an effect the other way counts as inactive or inconclusive. Unless noted, on the % scale 0 is the no-effect control and ±100 the full control effect.

SMILES | Giardia killer | FBPA coupling cs | Sfp inh | ELG1 DNA repair
CC(=O)Nc1cccc(/C(C)=N/NC(N)=S)c1 | -8.4 | -0.1 | 35.5µM* | -1.2%
COc1ccc(SN=C2C(C)=CC(=O)C=C2C)cc1 | -18.2 | 3.2 | -10.6% | ?
CCNC(=S)NNc1nc(N2CCCCC2)nc(N2CCOCC2)n1 | -9.3 | -0.4 | 11.2µM* | 8.1%
CCC(=O)Nc1cccc(-c2ccc(N3CCC(C)CC3)nn2)c1 | -85.1* | 2.4 | 6.4% | ?
CCOc1cc(C(=O)NC2CC(C)(C)NC(C)(C)C2)cc(OCC)c1OCC | 26.1 | 4.7 | 9.8% | ?
CC(C)(C)c1ccc2c(c1)OC(C(=O)N/N=C\c1ccc(-c3cccc(C(=O)O)c3)o1)CO2 (stereo not given) | -9.8 | 4.9 | 50.1µM* | ?
C=CC[C@@H](CC(=O)N(CCO)Cc1ccccc1)C(=O)NC[C@H](OC(=O)[C@@H](CC=C)Cc1ccc(F)cc1)c1ccccc1 | -26.9 | . | . | 5.8µM*
O=C1c2ccccc2C(=O)c2[nH]cnc21 | ? | -23.5 | 18.1% | ?
Cc1noc(C)c1C(=O)N1CCC2(CCN(Cc3cc(C(F)(F)F)cc(C(F)(F)F)c3)CC2)CC1 | . | -2.3 | 8.2% | .
C/C=C(\C)C(=O)N1CC2(CC(c3cccc(NC(=O)COc4ccc(Cl)cc4)c3)=NO2)C[C@@H]1C(N)=O (stereo not given in full) | -17.4 | 1.0 | 17.7% | -1.5%
O=C(CSc1ccc(-c2cccnc2)nn1)Nc1ccc(F)c(F)c1 | -6.9 | -6.4 | 16.0% | 13µM*
C/C(=N\NC(=O)COc1ccccc1-c1ccccc1)c1ccc(O)cc1O | -7.8 | 5.7 | 18.1% | 23.1µM*
CC(C)C[C@H](NC(=O)N1CCCCCC1)C(=O)N[C@H](Cc1cn(C)c2ccccc12)C(=O)N[C@H](Cc1ccccn1)C(=O)O | . | 2.3 | 12.0% | .
CCOC(=O)c1sc(Nc2nc(OC)cc(OC)n2)nc1C | -0.3 | -0.3 | ? | 25.9µM*
Cn1c(=O)[nH]c(=O)c2c1nc(NN)n2CCOc1ccccc1 | -12.1 | -3.8 | 25.1µM* | -11.3%
Cc1ccc(Cn2c(SCCN3CCCCC3)nc3c2c(=O)[nH]c(=O)n3C)cc1 | 5.3 | -0.1 | 11.2µM* | -2.4%
Oc1ccc(C(=S)N2CCCCCC2)cc1 | -3.7 | 0.9 | 56.2µM* | 4.0%
O=C(COC(=O)c1cccc(Br)c1)NCc1ccco1 | 6.7 | . | . | 8.7%
O=C(NCc1ccccc1)C(=O)Nc1nc(C23CC4CC(CC(C4)C2)C3)cs1 | 12.6 | 2.6 | 11.4% | ?
COc1cccc(C2CC(c3c(-c4ccccc4)c4cc(Cl)ccc4[nH]c3=O)=NN2S(C)(=O)=O)c1OC (stereo not given) | -3.9 | 0.1 | -3.1% | 23.1µM*
O=[N+]([O-])c1cccc(S(=O)(=O)Nc2nc3ccccc3nc2Nc2cccc(S(=O)(=O)N3CCCCC3)c2)c1 | -9.6 | -0.7 | -28.8% | 2.06µM*
O=C(c1ncn(Cc2ccccc2)c1C(=O)N1CCN(c2ccccc2)CC1)N1CCN(c2ccccc2)CC1 | 4.5 | . | . | -3.2%
Cc1ccc(CN(C(=O)Cn2nnc3ccccc32)C(C(=O)NCc2ccco2)c2ccc(C)o2)cc1 (stereo not given) | 0.2 | -3.6 | 18.7% | 23.1µM*
O=C(Cc1cccc(NC(=O)C2CCN(C(=O)C3CC3)CC2)c1)Nc1cccc(C(=O)N2CCCCC2)c1 | 36.2 | . | . | .
COc1ccc(C(=O)Oc2ccc(Br)cc2C(=S)N2CCOCC2)cc1 | 0.8 | 2.3 | -5.7% | -16.2%
SMILES | Giardia killer | FBPA coupling cs | Sfp inh | ELG1 DNA repair
Cc1nnc(NC(=O)c2ccc(S(=O)(=O)N3CCOCC3)cc2)s1 | 12.1 | -2.2 | 7.3% | 11.8%
Cc1cc(Nc2nc3ccccc3nc2Cl)n(-c2ccc([N+](=O)[O-])cc2)n1 | -17.5 | -1.8 | -9.7% | 20.6µM*
Clc1cccc(-c2nc3nc4ccccc4nc3n2Cc2ccccc2)c1 | -2.6 | -0.1 | -10.8% | ?
CCOc1ccc(NC(=O)CN(C)C(=O)CCCn2c(=O)oc3ccccc32)cc1OCC | -3.4 | . | . | 2.0%
CC1(C)Cc2c(sc(NC(=O)/C=C/C(=O)O)c2C#N)CO1 | -1.2 | 1.5 | -10.8% | -5.0%
CCS(=O)(=O)Nc1ccc(-c2ccc(NS(=O)(=O)CC)c(OC)c2)cc1OC | 9.8 | -2.1 | -8.0% | 23.1µM*
CN(C1CCCCC1)S(=O)(=O)c1ccc(S(=O)(=O)N2CCN(C(=O)c3ccccc3F)CC2)cc1 | 4.7 | 3.8 | 14.0% | 18.4µM*
CN(C)c1ccc(NC(=O)c2ccc([N+](=O)[O-])cc2Cl)cc1 | -1.9 | 1.1 | 10.4% | ?
CC(=O)Nc1sc(-c2ccccc2)nc1-c1ccccc1 | 5.5 | 1.6 | 14.2% | ?
CO/N=C(\C(=O)N[C@@H]1C(=O)N2C(C(=O)O)=C(COC(C)=O)CS[C@H]12)c1csc(N)n1 | . | 3.2 | ? | .
Oc1c(Br)cc(Br)cc1CNc1cnc2ccccc2c1 | 3.6 | -3.4 | -17.0% | -12.7%
Cc1cccc(N2CCN(C(=O)CCCCCn3c(=S)[nH]c4ccc(N5CCOCC5)cc4c3=O)CC2)c1C | 8.7 | . | 8.8% | 16.4µM*
C(/Oc1ccccc1)=C1\Nn2c(nnc2-c2cc(-c3ccccc3)n[nH]2)S1 | 52.3 | . | . | .
Cc1noc(NS(=O)(=O)c2ccc(NC(=O)C(F)(F)C(F)(F)C(F)(F)F)cc2)c1C | 4.3 | . | . | .
CCOC(=O)CSC1=C(C#N)C(c2ccc(C)s2)CC(=O)N1 (stereo not given) | 1.7 | 2.9 | 12.0% | ?
O=C(NCc1cccs1)C(=O)NCC(c1ccco1)N1CCN(c2ccccc2F)CC1 (stereo not given) | 11.7 | 3.4 | 26.9% | 18.3µM*
Cc1ccc(C2NC(=O)NC3=C2CCc2ccccc23)cc1 (stereo not given) | -1.7 | -39.9* | ? | ?
NS(=O)(=O)c1ccc(NC(=O)CCC(=O)O)cc1 | . | . | 2.4% | .
COC(=O)c1c(NC(NC(=O)C(C)C)C(Cl)(Cl)Cl)sc2c1CCC2 (stereo not given) | -6.3 | 1.2 | 50.1µM* | -1.8%
CC(C)c1cc(C(=O)N2CCCC(N3CCN(c4ccc(F)cc4)CC3)C2)n(C)n1 (stereo not given) | 16.5 | 0.6 | 14.1% | ?
C=CCCCCCCCCc1nc(SCC(=O)O)n[nH]1 | 0.5 | 14.8 | 21.2% | 12.2%
O=C(C[C@@H]1C/C=C\C[C@@H](Cc2ccc(F)cc2)C(=O)OC[C@@H]2CCCN2C1=O)N[C@H](CO)Cc1ccccc1 | -9.2 | . | . | -1.7%
CC(C)OCCCn1c(=S)[nH]c2ccc(N3CCOCC3)cc2c1=O | 8.2 | -43.7* | ? | ?
Oc1ccc(Br)cc1-c1cc(-c2ccccc2)n[nH]1 | -11.9 | 1.7 | -15.5% | -2.5%
CN(C)N1C(N)=C(C#N)C(c2cccc([N+](=O)[O-])c2)C2=C1CC(C)(C)CC2=O (stereo not given) | 4.7 | -0.9 | 17.6% | -6.8%
SMILES | Giardia killer | FBPA coupling cs | Sfp inh | ELG1 DNA repair
CC(=O)c1ccc(S(=O)(=O)N(CC(=O)NC2CC2)Cc2ccc(F)cc2)cc1 | -17.1 | . | . | 17.6%
CN(C)C(=O)N1CCC(C(=O)N2CCCC(C(=O)c3ccc(C(C)(C)C)cc3)C2)CC1 (stereo not given) | -6.8 | 5.4 | 7.9% | 14.6µM*
CCC(=O)NC(=S)NNC(=O)c1ccc(OC)cc1 | -20.0 | -1.4 | 56.2µM* | -1.7%
CN(C)c1nc(C(=O)NN)nc(N(C)C)n1 | -0.3 | 4.2 | 1.7% | 1.8%
Clc1ccc(CSc2nnc(-c3ccncc3)o2)cc1 | -7.9 | -3.6 | 2.7% | ?
COc1ccc(CCNC(=O)CCNC(=O)N2CC(=O)Nc3ccccc32)cc1 | -18.9 | . | 7.5% | 9.5%

Source: PubChem (National Center for Advancing Translational Sciences (NCATS))
